Measurements: PubChem BioAssay
“And” between values parts separate entries of the source, which are not always exact repeats. Identical values can stand only once.

molecular target: Left-right determination factor 2 (Homo sapiens) (UniProt O00292); assay: LEFTY2 binders on small-molecule microarrays, primary screen, biochemical, small-molecule microarray, 635 nm fluorescence scan (AID 1110); conditions: LEFTY2 binding, higher = more signal
Sequence (O00292 whole entry, looked up): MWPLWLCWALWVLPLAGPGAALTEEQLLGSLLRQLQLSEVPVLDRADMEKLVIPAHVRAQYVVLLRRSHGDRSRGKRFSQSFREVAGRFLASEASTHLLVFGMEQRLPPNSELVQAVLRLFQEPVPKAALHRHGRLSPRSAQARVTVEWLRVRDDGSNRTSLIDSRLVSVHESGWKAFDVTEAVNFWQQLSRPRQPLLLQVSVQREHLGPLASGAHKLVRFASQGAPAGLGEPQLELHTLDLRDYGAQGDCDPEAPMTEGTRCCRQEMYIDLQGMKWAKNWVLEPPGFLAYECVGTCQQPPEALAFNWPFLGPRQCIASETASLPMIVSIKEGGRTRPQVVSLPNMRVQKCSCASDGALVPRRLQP

| Structure (SMILES) | composite z-score |
| --- | --- |
| C[N+](C)(C)CCCCNC(=O)[C@H]1C[C@H]2C(=O)N[C@@H](CCCC[N+](C)(C)C)C(=O)N2[C@H]1c1ccc(O)cc1 | 1.41 and 1.47 |
| CO[C@@H]1COC(=O)[C@H](Cc2ccccc2)NC(=O)CC=C[C@@H](C)[C@H](OC)COC(=O)[C@@H](C)NC(=O)CC=C[C@H]1C | 0.79 and 0.972 |
| CCOC(=O)c1ccc(NC(=O)O[C@H]2[C@H](OC(=O)Nc3ccccc3)[C@H](OC(=O)Nc3ccccc3)[C@@H](OC)O[C@@H]2CO)cc1 | 0.899 and 0.291 |
| CC(C)OC(=O)C=C1C[C@@H](c2ccccc2)O[C@@H](c2ccccc2)O1 | 0.826 and 0.795 |
| C=CCN(C(=O)C1N(CCOCCO)C(=O)C2C(C(=O)O)C3C=CC21O3)c1ccc(OC)cc1 (centres undefined) | -2.03 and -2.77 |
| CCCC[C@@H]1CN2[C@H](c3ccc(Br)cc3)[C@@H](C)CC[C@H]2C(=O)O1 | 0.189 and 0.327 |
| COC(=O)[C@@]1(Cc2ccc(OC)cc2)[C@H]2c3cc(C(=O)N(C)C)n(Cc4ccc(O)c(OC)c4)c3C[C@H]2CN1C(=O)c1ccccc1 | -0.3 and -0.586 |
| CCOC(=O)NN=C1C[C@@H](O)[C@@H](O)[C@@H]2[C@@H]3C(=O)N(Cc4ccc5c(c4)OCO5)C(=O)[C@@H]3CC[C@@H]12 | -0.0145 |
| C=CCN(CCCC)C(=O)C(c1cccs1)N(CCOCCO)C(=O)/C=C\C(=O)O (centres undefined) | -2.21 and -0.742 |
| C=CCN(CCCCC)C(=O)C(c1cccs1)N(C(=O)/C=C\C(=O)O)c1c(Cl)cccc1CO (centres undefined) | -3.1 and -0.775 |
| CC(CO)N1C(=O)[C@@H]2C3C(=O)OCCC=C[C@H]3OC23C=CCN(c2ccc4ccccc4c2)C(=O)[C@@H]13 (some centres undefined) | -1.21 and 0.0157 |
| C=C[C@@H](C)[C@@H](O)c1ccc(O)c2ccccc12 | -1.21 and -0.861 |
| C=CCN(C(=O)C1N(CCCCCCO)C(=O)C2C(C(=O)O)C3C=CC21O3)c1ccc(OC)cc1 (centres undefined) | -3.9 and -3.75 |
| CC[C@@H]1C(Sc2ccccc2)C(C(=O)O)[C@H](c2ccc(C)cc2)N1S(=O)(=O)c1ccc(C)cc1 (some centres undefined) | -0.311 and 0.047 |
| CC(C)=NO[C@@H](C)c1cc(-c2c(C)cc(C)cc2C)no1 | 0.192 |
| C[N+](C)(C)CCCCCCNC(=O)[C@H]1C[C@H]2C(=O)N[C@@H](CCCC[N+](C)(C)C)C(=O)N2[C@H]1c1ccc(O)cc1 | 0.633 and -0.0601 |
| C=CCN(C(=O)C(c1cccs1)N(C(=O)/C=C\C(=O)O)c1ccc(CCO)cc1)C(C)(C)C (centres undefined) | -3.2 and -3.93 |
| C=C[C@@H](OC)[C@H](O)c1ccc(OC)c(O)c1 | 0.861 and -0.46 |
| C#CCCCON=C1C[C@@H](O)[C@@H](O)[C@@H]2[C@@H]3C(=O)N(C4CCCCC4)C(=O)[C@@H]3CC[C@H]12 | 0.16 |
| CC(C)N1CC=CC23O[C@@H]4C=CCCOC(=O)C4[C@H]2C(=O)N(C(C)CO)[C@@H]3C1=O (some centres undefined) | -1.4 and -1.42 |

| Structure (SMILES) | composite z-score |
| --- | --- |
| CCOC(=O)[C@@H]1CC=C2CC1C(=O)N1CCC[C@@H]1[C@H]2O[Si](C)(C)C(C)(C)C (some centres undefined) | -0.355 and 0.279 |
| C=CCN(CCCC)C(=O)C(c1cccs1)N(C(=O)/C=C\C(=O)O)c1ccc(CCO)cc1 (centres undefined) | -2.24 and -2.46 |
| COC(=O)[C@H](C)NC(=O)CCC1CC(OC(=O)NCCc2ccc(F)cc2)CC2(CCCC(COC(=O)NCCCN3CCCC3=O)O2)O1 (some centres undefined) | 1.21 |
| C[C@@H]1CC[C@@H](C(=O)O)N[C@H]1c1ccc(-c2ccco2)cc1 | 0.88 |
| CCOC(=O)C[C@H]1[C@H](OC(=O)c2ccccc2-c2ccccc2)[C@@H](NC(=O)c2ccccc2)c2cc(OCCCO)ccc2N1C(=O)c1ccc2ccccc2n1 | 0.668 and 0.619 |
| COC(=O)C1=C(C)N(Cc2ccccc2)C2=C3C(=O)N(C)C(=O)[C@@H]3[C@@](O)(C(=O)OC)C(=O)N2[C@@H]1c1ccccc1 | 0.356 and 0.796 |
| CC(C)CON=C1C[C@@H](O)[C@@H](O)[C@@H]2[C@@H]3C(=O)N(c4cccc(Oc5ccccc5)c4)C(=O)[C@@H]3CC[C@H]12 | 0.432 |
| C=C[C@@H](OC)[C@H](O)c1ccc(OCCO)cc1 | -1.42 and -0.132 |
| CC(CO)N1C(=O)[C@@H]2C3C(=O)OCCC=C[C@H]3OC23C=CCN(c2ccc(Cl)cc2)C(=O)[C@@H]13 (some centres undefined) | -0.905 and -1.03 |
| C=CCN(CCCCC)C(=O)C1N(CCOCCO)C(=O)C2C(C(=O)O)C3C=CC21O3 (centres undefined) | -2.78 and -1.83 |
| C=CCN(C(=O)C1N(CCCCCCO)C(=O)C2C(C(=O)O)C3C=CC21O3)C(C)(C)C (centres undefined) | -3.98 and -3.63 |
| COC(=O)C1=C(C)N(Cc2ccccc2)C2=C(C(C)=O)C[C@@](O)(C(=O)OC)C(=O)N2[C@@H]1c1ccccc1 | 0.85 and 0.187 |
| C=CCN(C(=O)C(c1cccs1)N(CCOCCO)C(=O)/C=C\C(=O)O)C(C)(C)C (centres undefined) | -2.67 and -2.46 |
| COC(=O)C1=C(C)N(Cc2ccccc2)[C@]23O[C@](C(=O)OC)(C(=O)N2[C@@H]1c1ccccc1)[C@@H](C(=O)OC)[C@H]3C(=O)OC | -0.2 and 0.674 |
| C=C[C@H](C)[C@@H](O)c1ccc(OCCO)cc1 | -1.11 and -1.45 |
| C=CCN(CCCC)C(=O)C1N(c2c(Cl)cccc2CO)C(=O)C2C(C(=O)O)C3C=CC21O3 (centres undefined) | -3.23 and -2.18 |
| CCCNC(=O)OC[C@H]1O[C@H](CCON=C(C)CCN2CCc3nc(-c4ccccc4)c(-c4ccccc4)cc3C2)C=C[C@@H]1Oc1ccc(OC)cc1 | 0.135 |
| COC(=O)c1c2oc(c1C(=O)OC)C(=O)N[C@@H](Cc1ccccc1)Cn1cc(nn1)C1(CCCCC1)NC(=O)N[C@H](CO)CC2 | 0.564 and 0.328 |
| C=CCN(Cc1ccccc1)C(=O)C(c1cccs1)N(C(=O)/C=C\C(=O)O)c1ccc(CCO)cc1 (centres undefined) | -2.74 and -3.22 |
